Data taken from PubChem BioAssay (Tox21).
Inconclusive results are not listed. A call without a number means that no potency is given here. Active and inactive are the calls of the source. Calls follow the shape of the dose curve; as a rule, active = well fitted activation curve with a large enough effect in the repeat runs; inconclusive = weak or mixed curves; inactive = no such curve, though single readings can be large or run the other way.

These compounds were tested against Aryl hydrocarbon receptor (Homo sapiens) (UniProt P35869) (assay: qHTS assay to identify small molecule that activate the aryl hydrocarbon receptor (AhR) signaling pathway (AID 743085; also: nearly all actives have a fitted effect of over 15% in size;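 as to activation: HG2L7.5c1 human HepG2 liver cells with stably integrated DRE-driven firefly reporter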)). Conditions: HepG2 AhR-luc (HG2L7.5c1), luciferase, 24 h; series mostly up to 70.3 µM.
Sequence of Aryl hydrocarbon receptor (Homo sapiens) (P35869 whole entry, looked up): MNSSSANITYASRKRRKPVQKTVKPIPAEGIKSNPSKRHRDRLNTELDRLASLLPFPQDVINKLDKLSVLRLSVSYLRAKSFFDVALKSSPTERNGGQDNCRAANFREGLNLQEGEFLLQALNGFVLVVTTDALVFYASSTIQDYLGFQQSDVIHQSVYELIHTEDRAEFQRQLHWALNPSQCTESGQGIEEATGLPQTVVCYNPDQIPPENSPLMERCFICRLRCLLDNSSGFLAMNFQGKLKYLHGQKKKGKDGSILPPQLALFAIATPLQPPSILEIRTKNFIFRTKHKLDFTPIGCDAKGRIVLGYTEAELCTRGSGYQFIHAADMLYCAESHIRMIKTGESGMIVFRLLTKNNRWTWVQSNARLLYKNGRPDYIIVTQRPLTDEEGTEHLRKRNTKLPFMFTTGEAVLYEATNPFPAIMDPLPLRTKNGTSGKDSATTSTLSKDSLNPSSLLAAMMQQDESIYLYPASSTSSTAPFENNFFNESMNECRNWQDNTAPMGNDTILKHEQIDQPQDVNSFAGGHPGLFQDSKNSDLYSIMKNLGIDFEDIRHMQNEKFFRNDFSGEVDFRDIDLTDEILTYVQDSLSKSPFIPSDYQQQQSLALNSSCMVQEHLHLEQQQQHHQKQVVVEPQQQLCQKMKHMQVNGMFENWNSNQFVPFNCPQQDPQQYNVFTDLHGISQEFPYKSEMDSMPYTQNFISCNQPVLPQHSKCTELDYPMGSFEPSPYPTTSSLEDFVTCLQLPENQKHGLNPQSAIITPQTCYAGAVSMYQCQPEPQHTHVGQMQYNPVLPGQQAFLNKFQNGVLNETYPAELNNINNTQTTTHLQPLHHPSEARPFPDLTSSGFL
Text: U.S. Tox21 Program National Center for Advancing Translational Sciences [NCATS] NIH Chemical Genomics Center [NCGC] U.S. Environmental Protection Agency [EPA] National Institutes of Environmental Health Sciences [NIEHS] National Toxicology Program [NTP] U.S. Food and Drug Administration [FDA] Tox21 Assay overview: The Aryl hydrocarbon Receptor (AhR), a member of the family of basic helix-loop-helix transcription factors, is crucial to adaptive responses to environmental changes. AhR mediates cellular responses to environmental pollutants such as aromatic hydrocarbons through induction of phase I and II enzymes but also interacts with other nuclear receptor signaling pathways. A cell based HepG2-AhR-luc assay (HG2L7.5c1 cell line, developed by Dr. Michael S. Denison, University of California at Davis, was used to assess the activation of AhR. HepG2 (human hepatocellular carcinoma) cells were stably transfected with an Ah receptor-responsive firefly luciferase reporter gene plasmid containing 20 dioxin responsive elements and luciferase reporter gene. Increased luciferase activity can be used to identify the compounds that induce AhR activation.
Tox21 Assay Protocol Summary: 4000 cells in 5 uL/well were dispensed into white wall/solid bottom 1536-well plates using a Multidrop Combi (Thermo Fisher Scientific Inc., Waltham, MA) dispenser. After the assay plates were incubated at 37C for 5 h, 23 nL of compound or DMSO vehicle was transferred to the assay plates by a pintool station (Kalypsys, San Diego, CA). The plates were incubated at 37C for 24 hr. After 1 ul/well of CellTiter-Fluor reagent (Promega, Madison, WI) was added into the assay plates using a Flying Reagent Dispenser (FRD) (Aurora Discovery, CA), the assay plates were incubated at 37C for 30 min. The fluorescence intensity in the plates was measured using a ViewLux plate reader (PerkinElmer, Shelton, CT), followed by the addition of 4 uL of ONE-Glo Luciferase Assay reagent (Promega) using an FRD (Aurora Discovery). After the assay plates were incubated at room temperature for 30 min, luminescence intensity was measured using a ViewLux plate reader (Perkin Elmer).
Potency is read from the fitted curve at half-maximal effect.

| SMILES | Potency |
| --- | --- |
| CCN1CCN(C(=O)N[C@@H](C(=O)N[C@@H]2C(=O)N3[C@@H]2SC(C)(C)[C@H]3C(=O)O)c2ccccc2)C(=O)C1=O | inactive |
| O=S(=O)(O)CC(O)CCl (stereo not given) | inactive |
| CCCCCCCCCCCC(C)=O | inactive |
| CC(C)(C)NCC(O)COc1cccc2c1CCC(=O)N2 (stereo not given) | inactive |
| CC1(C)S[C@@H]2[C@H](NC(=O)Cc3ccccc3)C(=O)N2[C@H]1C(=O)O (tested in a mixture with another compound) | inactive |
| CCCCN=C(N)N=C(N)N | inactive |
| CCCCC(CC)CCC(CC(C)C)OS(=O)(=O)O (stereo not given) | inactive |
| CC(=O)c1ccc2ccc3ccccc3c2c1 | 60.8 µM (active) |
| CCOC(=O)CC(C(C)=O)C(C)=O | inactive |
| CCC(C)(C)C | inactive |
| CC(C)(C)c1ccc(N)cc1 | inactive |
| CC(C)C(C)C | inactive |
| N=C(N)N | inactive |
| COC(=O)c1c(C)cc(O)c(C)c1O | inactive |
| COc1cnc(NS(=O)(=O)c2ccc(N)cc2)nc1 | inactive |
| CC[C@@]1(c2ccccc2)NC(=O)N(C)C1=O | inactive |
| C=COCCCCO | inactive |
| CC(C)(C)C(=O)CCc1ccc(Cl)cc1 | inactive |
| C/C(Cl)=C/CCl | inactive |
| C[C@@H](CN1CC(=O)NC(=O)C1)N1CC(=O)NC(=O)C1 | inactive |

| SMILES | Potency |
| --- | --- |
| COc1cc(OC)cc(OC)c1 | inactive |
| CCCC(=O)CC | inactive |
| Cc1cccc(N)n1 | inactive |
| N#Cc1ccccc1C#N | inactive |
| CC12CCCC=C1C(=O)OC2=O (stereo not given) | inactive |
| CC(C)c1cc(C(C)C)cc(C(C)C)c1 | inactive |
| CC(=O)OC/C=C(/C)CCC=C(C)C | inactive |
| COC(=O)c1ccc(C(=O)O)cc1 | inactive |
| C[Si](C)(C)O[Si](O)(O)O | inactive |
| Cc1cc(C)c(C)c(C)c1 | inactive |
| CCCCCCC(O)CO (stereo not given) | inactive |
| CCC(C)c1nccnc1OC (stereo not given) | inactive |
| Cc1ccccc1C#N | inactive |
| CC(=O)Nc1ccc(S(=O)(=O)Nc2cc(C)on2)cc1 | inactive |
| CC(=O)Oc1ccc(C(C)=O)cc1 | inactive |
| Cc1ccc(OC(=O)CC(C)C)cc1 | inactive |
| N=C(N)N1CCc2ccccc2C1 | inactive |
| CC(=O)SC[C@@H](C)C(=O)N1CCC[C@H]1C(=O)N[C@@H](Cc1ccccc1)C(=O)O | inactive |
| Cc1ccc(Br)cc1 | inactive |
| CSC(=O)c1cccc2nnsc12 | inactive |
